# A number with no mark means an inactive call. Inconclusive results are not listed. Where a call stands in place of a potency, no number is given. The source made the active and inactive calls. Unless noted, calls follow the shape of the full dose curve.
# What was measured:
# [1] = qHTS assay to identify small molecule antagonists of the sonic hedgehog signaling (Shh) pathway (AID 1259369); also: nearly all actives have a fitted effect of over 45% in size; also: potency is read from the fitted curve at half-maximal effect
# Outline: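 Luminescence readout: firefly Luc under Gli1 response element in 3T3Gli1-Luc cells (NIH/3T3 clone). Antagonist mode, stimulation by conditioned medium; compound exposure 24hr at 37 C, 5% CO2.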
# [2] = target: Estrogen receptor beta (Homo sapiens) (UniProt Q92731); experiment: qHTS assay to identify small molecule agonists of the estrogen receptor beta (ER-beta) signaling pathway (AID 1259377; active = well fitted activation curve with a large enough effect in the signal ratio in the repeat runs, not every such curve was filed as active; the % refers to the signal ratio)
# Sequence of Estrogen receptor beta (Homo sapiens) (Q92731 whole entry, looked up): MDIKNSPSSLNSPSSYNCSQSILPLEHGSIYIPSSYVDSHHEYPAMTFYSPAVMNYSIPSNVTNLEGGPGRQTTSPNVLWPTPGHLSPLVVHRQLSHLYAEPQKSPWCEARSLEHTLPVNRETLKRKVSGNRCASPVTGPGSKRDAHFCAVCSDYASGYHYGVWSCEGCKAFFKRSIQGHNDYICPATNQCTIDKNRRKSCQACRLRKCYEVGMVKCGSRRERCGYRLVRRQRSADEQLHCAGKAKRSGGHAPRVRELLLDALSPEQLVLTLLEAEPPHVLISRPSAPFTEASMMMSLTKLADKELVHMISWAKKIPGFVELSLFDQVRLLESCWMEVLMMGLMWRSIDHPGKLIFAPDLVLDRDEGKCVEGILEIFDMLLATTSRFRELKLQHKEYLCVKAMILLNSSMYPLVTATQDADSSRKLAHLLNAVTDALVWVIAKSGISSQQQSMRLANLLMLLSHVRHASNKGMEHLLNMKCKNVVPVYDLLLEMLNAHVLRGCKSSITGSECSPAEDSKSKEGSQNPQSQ
# Outline: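 qHTS in ER-beta-UAS-bla HEK293T cells: 6 hr settling, then 16 hr compound at 37C, then LiveBLAzer substrate 2 h at RT before fluorescence reading.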
# [3] = target: Estrogen receptor beta (Homo sapiens) (UniProt Q92731); experiment: qHTS assay to identify small molecule antagonists of the estrogen receptor beta (ER-beta) signaling pathway (AID 1259378; active = well fitted inhibition curve with a large enough effect in the signal ratio in the repeat runs, not every such curve was filed as active; the % refers to the signal ratio)
# Outline: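 ER-beta-UAS-bla HEK293T cells in 2% charcoal-stripped FBS medium treated with compound plus 1nM final 17-beta-estradiol for 16 hr at 37C. Beta-lactamase reporter read by FRET substrate fluorescence after 2 hours at room temperature.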
# [4] = qHTS assay to identify small molecule agonists of the androgen receptor (AR) signaling pathway in the presence of an antagonist - cell viability counter screen (AID 1259379; active = well fitted curve in the direction sought with a large enough effect in the repeat runs; an effect the other way counts as inactive or inconclusive; also: nearly all actives have a fitted effect of over 25% in size; also: potency is read from the fitted curve at half-maximal effect;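 as to activity change, negative = cytotoxicity: MDA-kb2 human breast cancer cells carrying an MMTV luciferase reporter; series mostly up to about 92 µM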)
# Outline: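 Viability counter screen: CellTiter-Fluor fluorescence, measured in the same wells as the luciferase read-out. MDA-kb2 cells, 3,000/well, with nilutamide at 3.0uM final and compounds at 15 concentrations, 16 hr at 37C, 0% CO2.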
# [5] = qHTS assay to identify small molecule agonists of the estrogen receptor beta (ER-beta) signaling pathway - cell viability counter screen (AID 1259380; active = well fitted curve in the direction sought with a large enough effect in the repeat runs; an effect the other way counts as inactive or inconclusive; also: nearly all actives have a fitted effect of over 30% in size; also: potency is read from the fitted curve at half-maximal effect)
# Outline: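 Luminescence read-out (CellTiter-Glo, 30 min, room temp) taken in the same wells as the beta-lactamase reporter assay; ER-beta-UAS-bla HEK293T cells exposed to DMSO-dissolved compounds for 16 hr at 37C in 2% charcoal-stripped FBS medium.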
# [6] = target: Androgen receptor (Homo sapiens) (UniProt P10275); experiment: qHTS assay to identify small molecule agonists of the androgen receptor (AR) signaling pathway in the presence of an antagonist (AID 1259381); also: nearly all actives have a fitted effect of over 15% in size
# Sequence of Androgen receptor (Homo sapiens) (P10275 whole entry, looked up): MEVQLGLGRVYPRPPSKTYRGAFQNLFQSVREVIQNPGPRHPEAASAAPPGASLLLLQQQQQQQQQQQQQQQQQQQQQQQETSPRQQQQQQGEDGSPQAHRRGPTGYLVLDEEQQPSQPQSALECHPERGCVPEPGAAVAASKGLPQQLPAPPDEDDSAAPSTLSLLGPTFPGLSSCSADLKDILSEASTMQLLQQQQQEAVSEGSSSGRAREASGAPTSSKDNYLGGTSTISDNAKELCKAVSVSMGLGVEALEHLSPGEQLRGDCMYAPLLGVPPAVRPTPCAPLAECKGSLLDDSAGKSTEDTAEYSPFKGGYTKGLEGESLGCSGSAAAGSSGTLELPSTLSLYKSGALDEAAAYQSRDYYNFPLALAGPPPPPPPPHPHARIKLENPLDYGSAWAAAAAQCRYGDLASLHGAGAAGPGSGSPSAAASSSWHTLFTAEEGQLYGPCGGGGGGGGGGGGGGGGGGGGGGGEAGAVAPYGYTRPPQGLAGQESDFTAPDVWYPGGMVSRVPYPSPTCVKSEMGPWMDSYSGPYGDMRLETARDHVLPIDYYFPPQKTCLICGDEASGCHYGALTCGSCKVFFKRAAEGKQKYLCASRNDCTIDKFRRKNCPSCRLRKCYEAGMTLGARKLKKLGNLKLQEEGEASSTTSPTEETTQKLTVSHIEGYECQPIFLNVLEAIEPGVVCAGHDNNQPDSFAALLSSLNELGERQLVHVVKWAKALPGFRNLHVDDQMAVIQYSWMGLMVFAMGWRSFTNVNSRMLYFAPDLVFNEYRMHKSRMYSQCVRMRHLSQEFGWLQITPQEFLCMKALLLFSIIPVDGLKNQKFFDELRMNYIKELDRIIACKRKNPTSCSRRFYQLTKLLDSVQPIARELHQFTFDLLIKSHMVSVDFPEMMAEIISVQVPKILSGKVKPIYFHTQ
# Outline: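 Luciferase read-out (ONE-Glo, 30min room temperature) in MDA-kb2 MMTV-reporter cells; agonist mode run in presence of AR antagonist nilutamide, 3.0uM final. Compounds tested as 15-point series, 16hr exposure at 37C, 0% CO2.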
# [7] = qHTS assay to identify small molecule antagonists of the estrogen receptor beta (ER-beta) signaling pathway - cell viability counter screen (AID 1259382; active = well fitted curve in the direction sought with a large enough effect in the repeat runs; an effect the other way counts as inactive or inconclusive; also: series mostly up to about 92 µM; nearly all actives have a fitted effect of over 55% in size)
# Outline: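 Luminescent ATP read-out (CellTiter-Glo, 30 min, RT) taken in the same wells as the bla reporter assay. HEK293T ER-beta-UAS-bla cells in 2% charcoal-stripped FBS were exposed to compounds with 1nM E2 for 16 hr at 37C.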
# [8] = target: Estrogen receptor (Homo sapiens) (UniProt P03372); experiment: qHTS assay to identify small molecule agonists of the estrogen receptor alpha (ER-alpha) signaling pathway in the presence of an antagonist (AID 1259383); also: top concentration of the series differs between compounds; nearly all actives have a fitted effect of over 15% in size
# Sequence of Estrogen receptor (Homo sapiens) (P03372 whole entry, looked up): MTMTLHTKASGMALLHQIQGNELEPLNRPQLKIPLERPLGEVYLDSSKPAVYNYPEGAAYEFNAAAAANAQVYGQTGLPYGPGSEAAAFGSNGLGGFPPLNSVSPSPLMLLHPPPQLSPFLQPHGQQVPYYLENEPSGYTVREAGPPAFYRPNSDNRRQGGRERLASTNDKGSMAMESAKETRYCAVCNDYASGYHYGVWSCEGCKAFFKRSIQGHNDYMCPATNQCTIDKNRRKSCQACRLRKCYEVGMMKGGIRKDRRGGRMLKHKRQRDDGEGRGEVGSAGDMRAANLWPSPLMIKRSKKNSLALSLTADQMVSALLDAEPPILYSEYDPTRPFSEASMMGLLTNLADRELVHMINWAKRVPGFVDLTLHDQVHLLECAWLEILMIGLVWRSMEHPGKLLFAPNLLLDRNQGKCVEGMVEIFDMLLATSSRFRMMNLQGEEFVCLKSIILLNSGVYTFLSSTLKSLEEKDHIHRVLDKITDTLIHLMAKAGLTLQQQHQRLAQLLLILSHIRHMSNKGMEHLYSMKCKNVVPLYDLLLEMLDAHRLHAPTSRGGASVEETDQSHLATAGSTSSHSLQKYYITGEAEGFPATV
# Outline: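 Luciferase luminescence (ONE-Glo, 30min at room temperature) measured in VM7Luc4E2 cells after 22hr compound exposure at 15 concentrations, with 10.0nM ICI-182,780 final present; cells express endogenous ER-alpha and carry four EREs upstream of luciferase.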
# [9] = qHTS assay to identify small molecule agonists or antagonists of the thyroid stimulating hormone receptor (TSHR) signaling pathway - wild type cell line counter screen (AID 1259384)
# Outline: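 Wild-type Hek293 cells, 800/well, 18 h at 37C, then compound with Ro20-1724 for 30 min RT. cAMP by HTRF (cAMP-d2/anti-cAMP cryptate), 1 h RT, fluorescence read. 15 concentrations, triplicates.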
# [10] = target: Thyrotropin receptor (Homo sapiens) (UniProt P16473); experiment: qHTS assay to identify small molecule antagonists of the thyroid stimulating hormone receptor (TSHR) signaling pathway (AID 1259385); also: nearly all actives have a fitted effect of over 20% in size
# Sequence of Thyrotropin receptor (Homo sapiens) (P16473 whole entry, looked up): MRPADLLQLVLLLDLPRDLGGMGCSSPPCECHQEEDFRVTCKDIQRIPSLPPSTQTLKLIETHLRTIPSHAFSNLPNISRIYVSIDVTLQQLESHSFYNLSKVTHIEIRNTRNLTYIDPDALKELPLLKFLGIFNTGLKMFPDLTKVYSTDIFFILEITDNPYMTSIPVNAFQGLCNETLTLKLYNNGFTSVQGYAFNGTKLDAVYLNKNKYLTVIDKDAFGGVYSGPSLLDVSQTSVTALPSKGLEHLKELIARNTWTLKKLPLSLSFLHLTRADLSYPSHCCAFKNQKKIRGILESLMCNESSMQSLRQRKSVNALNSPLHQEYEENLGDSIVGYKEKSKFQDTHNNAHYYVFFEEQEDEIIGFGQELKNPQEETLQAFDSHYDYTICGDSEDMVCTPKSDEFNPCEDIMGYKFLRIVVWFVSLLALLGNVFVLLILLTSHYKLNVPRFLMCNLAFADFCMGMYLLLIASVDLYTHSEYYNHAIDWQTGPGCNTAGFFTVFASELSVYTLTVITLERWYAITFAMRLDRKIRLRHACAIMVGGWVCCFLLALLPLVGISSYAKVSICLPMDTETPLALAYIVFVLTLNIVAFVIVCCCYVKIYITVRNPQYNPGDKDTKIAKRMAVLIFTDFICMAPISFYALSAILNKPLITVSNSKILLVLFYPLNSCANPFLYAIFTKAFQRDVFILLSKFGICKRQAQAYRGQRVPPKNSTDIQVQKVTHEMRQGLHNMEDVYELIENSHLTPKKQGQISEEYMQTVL
# Outline: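 TSHR-HEK293 cells (800/well) plated 18 h, then compounds with Ro20-1724 and TSH at 1.5 ng/mL final, 30 min at room temperature. cAMP quantified by HTRF (cAMP-d2/anti-cAMP-cryptate, 1 h); 15 concentrations in triplicate.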
structure (smiles),measurement,setting,value
CN(C)CCN(Cc1ccsc1)c1ccccn1,Potency,[1],inactive
same,Potency,[2],inactive
same,Potency,[3],inactive
same,Potency,[4],inactive
same,Potency,[5],inactive
same,Potency,[6],inactive
same,Potency,[7],inactive
same,Potency,[8],inactive
NCC(=O)CCC(=O)O,Potency,[1],inactive
same,Potency,[2],inactive
same,Potency,[3],inactive
same,Potency,[4],inactive
same,Potency,[5],inactive
same,Potency,[7],inactive
same,Potency,[8],inactive
same,Potency,[9],inactive
same,Potency,[10],inactive
CCOCC(O)COc1ccc(NC(=O)CC[S+](C)C)cc1 (centres undefined),Potency,[1],inactive
same,Potency,[2],inactive
same,Potency,[3],inactive
same,Potency,[4],inactive
same,Potency,[5],inactive
same,Potency,[7],inactive
same,Potency,[8],inactive
same,Potency,[9],inactive
same,Potency,[10],inactive
OCCNCc1ccccc1,Potency,[1],inactive
same,Potency,[2],inactive
same,Potency,[3],inactive
same,Potency,[4],inactive
same,Potency,[5],inactive
same,Potency,[6],inactive
same,Potency,[7],inactive
same,Potency,[8],inactive
COCC(C)OC(C)=O (centres undefined),Potency,[1],inactive
same,Potency,[2],inactive
same,Potency,[3],inactive
same,Potency,[4],inactive
same,Potency,[5],inactive
same,Potency,[8],inactive
COc1cc(Cl)c(OC)cc1N,Potency,[1],inactive
same,Potency,[2],inactive
same,Potency,[3],inactive
same,Potency,[4],inactive
same,Potency,[5],inactive
same,Potency,[7],inactive
same,Potency,[9],inactive
C=CCOC(=O)CCC1CCCCC1,Potency,[1],inactive
same,Potency,[2],inactive
same,Potency,[3],inactive
same,Potency,[4],inactive
same,Potency,[5],inactive
same,Potency,[7],inactive
same,Potency,[9],inactive
same,Potency,[10],inactive
OC[C@H]1O[C@@H](OCCc2ccc(O)cc2)[C@H](O)[C@@H](O)[C@@H]1O,Potency,[1],inactive
same,Potency,[2],inactive
same,Potency,[3],inactive
same,Potency,[4],inactive
same,Potency,[5],inactive
same,Potency,[7],inactive
same,Potency,[8],inactive
COc1ccc(C)cc1[N+](=O)[O-],Potency,[1],inactive
same,Potency,[2],inactive
same,Potency,[3],inactive
same,Potency,[4],inactive
same,Potency,[5],inactive
same,Potency,[7],inactive
same,Potency,[9],inactive
NCC(=O)O,"activity change, negative = inhibition",[1],20.6% [at 19 µM]
same,activation,[2],-2.53% [at 19 µM]
same,"activity, negative = inhibition",[3],10% [at 19 µM]
same,"activity change, negative = cytotoxicity",[4],0.351% [at 19 µM]
same,"activity change, negative = cytotoxicity",[5],4.31% [at 19 µM]
same,"activity change, negative = cytotoxicity",[7],-1.05% [at 19 µM]
same,Potency,[8],inactive
same,cAMP activity change,[9],"-6.62% [at 18.9 µM, hits give high values]"
same,"activity change, negative = inhibition",[10],2.94% [at 19 µM]
CCC(C)c1cc(C(C)(C)C)c(O)c(C(C)(C)C)c1 (centres undefined),Potency,[1],inactive
same,Potency,[2],inactive
same,Potency,[3],inactive
same,Potency,[4],inactive
same,Potency,[5],inactive
same,Potency,[7],inactive
same,Potency,[9],inactive
same,Potency,[10],inactive
CCCCOC(=O)CCCCCCCC(=O)OCCCC,Potency,[1],inactive
same,Potency,[2],inactive
same,Potency,[3],inactive
same,Potency,[4],inactive
same,Potency,[5],inactive
same,Potency,[7],inactive
same,Potency,[9],inactive
same,Potency,[10],inactive
CN1Cc2cc(C(=O)N3CCC(C4CCNCC4)CC3)ccc2NC(CC(=O)O)C1=O (centres undefined),Potency,[1],inactive
same,Potency,[2],inactive
same,Potency,[3],inactive
same,Potency,[4],inactive
same,Potency,[5],inactive
same,Potency,[7],inactive
same,Potency,[8],inactive
same,Potency,[9],inactive
same,Potency,[10],inactive
O=C1CCCCCCCCCCCC(=O)OCCO1,Potency,[1],inactive
same,Potency,[2],inactive
same,Potency,[3],inactive
same,Potency,[4],inactive
same,Potency,[5],inactive
same,Potency,[6],inactive
same,Potency,[7],inactive
same,Potency,[8],inactive
same,Potency,[9],inactive
COC(C)(C)CCO,Potency,[1],inactive
same,Potency,[2],inactive
same,Potency,[3],inactive
same,Potency,[4],inactive
same,Potency,[5],inactive
same,Potency,[7],inactive
same,Potency,[9],inactive
same,Potency,[10],inactive
CCO[C@H](Cc1ccc(OCCc2ccc(OS(C)(=O)=O)cc2)cc1)C(=O)O,Potency,[1],inactive
same,Potency,[2],inactive
same,Potency,[3],inactive
same,Potency,[4],inactive
same,Potency,[5],inactive
same,Potency,[6],inactive
same,Potency,[7],inactive
same,Potency,[8],inactive
O=[N+]([O-])c1ccc(NCCO)c(OCCO)c1,Potency,[1],inactive
same,Potency,[2],inactive
same,Potency,[3],inactive
same,Potency,[4],54.5 µM (active)
same,Potency,[5],inactive
same,Potency,[6],inactive
same,Potency,[7],inactive
same,Potency,[9],inactive
same,Potency,[10],inactive
CCn1cc(C(=O)O)c(=O)c2cnc(N3CCNCC3)nc21,Potency,[1],inactive
same,Potency,[2],inactive
same,Potency,[3],inactive
same,Potency,[4],inactive
same,Potency,[5],inactive
same,Potency,[7],inactive
Cc1cc(C(=O)O)ccc1[N+](=O)[O-],Potency,[1],inactive
same,Potency,[2],inactive
same,Potency,[3],inactive
same,Potency,[4],inactive
same,Potency,[5],inactive
same,Potency,[7],inactive
same,Potency,[8],inactive
same,Potency,[9],inactive
same,Potency,[10],inactive
CC(C)(O)c1ccc(CNC(=O)c2cccnc2Oc2ccc(F)cc2)cc1,Potency,[1],0.273 µM (active)
same,Potency,[2],inactive
same,Potency,[3],inactive
same,Potency,[4],inactive
same,Potency,[5],inactive
same,Potency,[7],inactive
same,Potency,[9],inactive
same,Potency,[10],inactive
CC(CC=O)c1ccccc1 (centres undefined),Potency,[1],54.5 µM (active)
same,Potency,[2],inactive
same,Potency,[3],inactive
same,Potency,[4],inactive
same,Potency,[5],inactive
same,Potency,[7],inactive
same,Potency,[8],inactive
same,Potency,[9],inactive
same,Potency,[10],inactive
CCOC(=O)Cc1cccc2ccccc12,Potency,[1],inactive
same,Potency,[2],inactive
same,Potency,[3],inactive
same,Potency,[4],inactive
same,Potency,[5],inactive
same,Potency,[7],inactive
same,Potency,[8],inactive
same,Potency,[9],inactive
same,Potency,[10],inactive
CCCCCCCCCCCCCCCCOS(=O)(=O)O,Potency,[1],inactive
same,Potency,[2],inactive
same,Potency,[3],inactive
same,Potency,[4],inactive
same,Potency,[5],33.5 µM (active)
same,Potency,[6],inactive
same,Potency,[8],inactive
same,Potency,[9],inactive
C1CCCNCCC1,Potency,[1],inactive
same,Potency,[2],inactive
same,Potency,[3],inactive
same,Potency,[4],inactive
same,Potency,[5],inactive
same,Potency,[7],inactive
same,Potency,[9],inactive
same,Potency,[10],inactive
